The source of these data is ChEMBL document CHEMBL3433997, “St. Jude Leishmania screening dataset” (2016).

For orientation: inhibition means the change of the read-out against control, counted positive when it falls.

Structures are written as SMILES.

What all share (assay type): functional
The target in experiment [1] is Solute carrier family 2, facilitated glucose transporter member 1 (Homo sapiens) (UniProt P11166). Description: ST_JUDE_LEISH: Cytotoxicity at 2uM final concentration against transgenic Leishmania Mexicana promastigotes LmGLUT1 that are glucose transport deficient and complemented with the human glucose transporter GLUT1. Activity is measured by DNA content using SYBR green in vitro.
Sequence of Solute carrier family 2, facilitated glucose transporter member 1 (Homo sapiens) (P11166 whole entry): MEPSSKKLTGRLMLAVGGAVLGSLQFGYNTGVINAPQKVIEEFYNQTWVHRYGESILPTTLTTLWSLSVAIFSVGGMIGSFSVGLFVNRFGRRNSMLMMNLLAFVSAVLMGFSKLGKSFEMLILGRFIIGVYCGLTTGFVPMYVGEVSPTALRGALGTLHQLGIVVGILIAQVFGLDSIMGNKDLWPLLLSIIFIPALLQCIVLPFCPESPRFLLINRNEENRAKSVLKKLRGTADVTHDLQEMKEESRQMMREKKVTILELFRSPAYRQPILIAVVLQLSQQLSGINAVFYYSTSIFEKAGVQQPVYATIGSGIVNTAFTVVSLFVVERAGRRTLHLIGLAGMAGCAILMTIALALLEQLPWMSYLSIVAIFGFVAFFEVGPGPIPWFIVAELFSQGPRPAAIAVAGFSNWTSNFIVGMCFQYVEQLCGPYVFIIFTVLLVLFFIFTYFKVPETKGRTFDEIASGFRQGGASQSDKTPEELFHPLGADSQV

Experiment [2] has as its target Hexose transporter 1 (Plasmodium falciparum) (UniProt O97467). As to the kind of experiment: ST_JUDE_LEISH: Cytotoxicity at 2uM final concentration against transgenic Leishmania Mexicana promastigotes LmPfHT that are glucose transport deficient and complemented with the Plasmodium falciparum hexose transporter. Activity is measured by DNA content using SYBR green in vitro.

Experiment [3] concerns the target Glucose transporter (Leishmania mexicana) (UniProt O61059). As to the kind of experiment: ST_JUDE_LEISH: Cytotoxicity at 2uM final concentration against transgenic Leishmania Mexicana promastigotes LmGT2 that are glucose transport deficient and complemented with the L. Mexicana glucose transporter 2. Activity is measured by DNA content using SYBR green in vitro.

For the compound `Cn1cnc(CCNC(=O)c2ccc(-c3ccc(-c4nc5cc(F)ccc5[nH]4)cc3)cc2)c1`, the inhibition in experiment [1] turned out to be 5.05%; in experiment [2] it was 5.92%; in experiment [3], 4.84%.
Taken in the same sequence, the figures for `O=[N+]([O-])c1cccc(CNCC2CCN(Cc3ccc(C(F)(F)F)cc3)CC2)c1` were 0.44%, 5.74% and 6.41%.
With `O=C(Nc1ccc2c(c1)CCN2C1CCN(Cc2cccc(F)c2F)C1)c1ccco1` (stereo unspecified), the inhibition in experiment [1] was found to be 2.08%; in experiment [2] it was 1.62%; in experiment [3] it was 2.93%.
Turning to `Cc1cccc(CNc2nc(C)cc(N[C@@H](Cc3ccccc3)C(=O)NCCOc3ccccc3)n2)c1`, the inhibition in experiment [1] amounted to 16.6%; in experiment [2] it was 15.8%; in experiment [3], 11.4%.
For `CN1CC=C(c2csc3ccc(NC(=O)Nc4ccc(-c5ccncc5)c5ccccc45)cc23)CC1` the same measures were 3.83%, 3.39% and -1.21%.
`O=C(NC1CC1)c1ccc(N2CCCC(COc3ccc4c(c3)CCCC4)C2)nc1` (stereo unspecified): the figures for the inhibition in experiment [1], in experiment [2] and in experiment [3] were 2.1%, 1.8% and 1.93%, respectively.
For `COc1cccc(CNC(=O)c2cnc(N3CCN(c4ccncc4)CC3)c(Cl)c2)c1`, the inhibition came out at 18% in experiment [1], 23.8% in experiment [2] and 10.9% in experiment [3].
Taken in the same sequence, the figures for `COc1c(C2=CCN(CCCCNC(=O)c3ccc(-c4ccc(C#N)cc4)cc3)CC2)ccc2c1CCCC2` were 0.4%, -0.52% and 0.06%.
Taken in the same sequence, the figures for `CN1CCC(C(=O)Nc2ccc(-c3ccc(-c4nc5cc(C(F)(F)F)ccc5[nH]4)s3)cc2)CC1` were -0.08%, 0.49% and -0.16%.
For `COc1cc(CNC[C@@H](O)[C@H](Cc2ccccc2)NC(=O)c2cc(C3CCCC3)cc(N3CCCS3(=O)=O)c2)cc(OC)c1` the same measures were 4.36%, 3.83% and 4.45%.
As for `Cc1cc(NC(=O)NCCN2CCC(NC(=O)c3cccc(Br)c3)C2)c2ccccc2n1` (stereo unspecified), the inhibition in experiment [1] is 0.36%; in experiment [2] it was 0.24%; in experiment [3], 2.62%.
For `COc1ccc2nc(/N=C3\NC(c4ccccn4)(c4ccccn4)C(=O)N3C)[nH]c2c1` the same measures were 11.7%, 11.1% and 9.86%.
Taken in the same sequence, the figures for `O=C(Cc1ccccc1)NC1(c2ccccc2)CCN(CCc2c[nH]c3ccc(F)cc23)CC1` were -0.99%, 0.25% and -0.69%.
Taken in the same sequence, the figures for `Cc1ccc(NC(=O)c2ccc3ncccc3c2)cc1OC1CCN(Cc2ccc(F)cc2)C1` (stereo unspecified) were 1.19%, 0.73% and 1.26%.
`CCOC(=O)NC1=NC(C)(C)N(OCc2ccc(Cl)c(Cl)c2)C(NC(=O)OCC)=N1`: the inhibition was found to be 3.54% in experiment [1], 2.08% in experiment [2] and 2.54% in experiment [3].
For `NC(=O)Nc1ccc2cn[nH]c2c1`, the inhibition in experiment [1] was -0.02%; in experiment [2] it was 0.57%; in experiment [3], 0.33%.
Consider `C=CCOc1ccc(C(=O)Nc2nonc2-c2ccc(OC)c(OC)c2)cc1`, for which the results for the inhibition in experiment [1], in experiment [2] and in experiment [3] were 1%, 1.23% and 1.78%, respectively.
As for `COc1ccc(NC(=O)NC2CCN(c3ccnc4ccccc34)C2)cc1` (stereo unspecified), the results for the inhibition in experiment [1], in experiment [2] and in experiment [3] were 0.52%, 0.7% and 2.29%, respectively.
For `CCN(c1cc(C)nc(Nc2ccc(Cl)cc2)n1)[C@H]1CCN(Cc2ccccc2)C1` the same measures were 9.15%, 7.78% and 6.41%.
For `CN(C)CCOc1ccnc2ccc(NC(=O)Cc3ccc(-c4ccncc4)c4ccccc34)cc12`, the inhibition in experiment [1] was 1.07%; in experiment [2], -0.32%; in experiment [3], 7.74%.
For `CC(C)c1ccc(NS(=O)(=O)c2cccc(C(=O)NC3CCN(CC4CCCCC4)CC3)c2)cc1`, the inhibition in experiment [1] is 3.07%; in experiment [2], 1.15%; in experiment [3] it was 1.74%.
For `N#Cc1ccccc1C(=O)N(Cc1cncn1Cc1cccc(F)c1)CC1CC1` the same measures were 6.38%, 10.2% and 8.88%.
For `c1cncc(CCNCc2ccc(-c3ccc(-c4nc5ccccc5[nH]4)s3)cc2)c1` the same measures were 8.43%, 6.34% and 0.7%.
Taken in the same sequence, the figures for `COc1cc(C(C)C)ccc1C1CCN(CCCCNC(=O)c2ccc(NC(=O)c3ccc(Cl)cc3)cc2)CC1` were 4.4%, 6.6% and 3.65%.
Take `CC1(C)N=C(N)N=C(N)C1c1ccc(Cl)c(Cl)c1` (stereo unspecified): the inhibition amounted to 0.69% in experiment [1], 2.94% in experiment [2] and 1.36% in experiment [3].
For `O=C(Nc1ccc(Cn2nc(Cl)c(N3CCNCC3)cc2=O)cc1)Nc1ccc(-c2ccccc2)cc1`, the inhibition in experiment [1] came to 14%; in experiment [2], 9.91%; in experiment [3] it was 11.4%.
For `Cc1ccccc1OCC(=O)Nc1ccc(-c2nc3cc4ccccc4cc3[nH]2)cc1` the same measures were 7.32%, 3.71% and 4.05%.
`CCN1CCC(N(Cc2ccc(-c3ccc(C(F)(F)F)cc3)cc2)C(=O)Cn2c(SCc3cccc(F)c3F)cc(=O)c3ccccc32)C1` (stereo unspecified): the inhibition in experiment [1] was 0.27%; in experiment [2] it was -0.31%; in experiment [3], -0.18%.
On to `CC(C)COc1ccc(Cl)cc1Cc1ccc(-c2nc3cc(N4CCN(C)CC4)ccc3[nH]2)o1`, for which the results for the inhibition in experiment [1], in experiment [2] and in experiment [3] were 4.56%, 1.63% and 2.01%, respectively.
Turning to `Cc1cccc2nc(-c3cccc(-c4cccc(NC(=O)C(C)CN(C)C)c4)c3)[nH]c12` (stereo unspecified), the inhibition in experiment [1] was 1.51%; in experiment [2] it was 1.39%; in experiment [3] it was 2.3%.
For `N#Cc1ccc(NC(=O)NC2CCN(CCCCCNC(=O)/C=C/c3ccc(Cl)c(Cl)c3)CC2)cc1`, the figures for the inhibition in experiment [1], in experiment [2] and in experiment [3] were 3.11%, 3.17% and 6.31%, respectively.
`CCOc1ccc(-c2nc(NC(=O)COc3ccc(OC)cc3)sc2C)cc1`: the inhibition in experiment [1] is 9.63%; in experiment [2], 10%; in experiment [3], 10.1%.
